Results as given in article PMC9838217, “Structure of SALL4 zinc finger domain reveals link between AT-rich DNA binding and Okihiro syndrome”.
Positions count from the first letter of the chain named.

Tests used:
Experiment in all cases: HT-SELEX; high values mean tight binding
Settings in all cases: protein: recombinant; vector His6-GST; dsDNA, one strand shown
[1] = target: T1, SALL4 ZFC4 WT (HT-SELEX) (Mus musculus, UniProt Q8BX22 870-940)
T1 sequence: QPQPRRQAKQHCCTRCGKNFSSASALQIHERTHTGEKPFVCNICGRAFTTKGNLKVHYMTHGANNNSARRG
In short: (§1)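 Binding signal is expressed as fold change in each canonical k-mer's read fraction over the initial random library. To obtain it, 1 µg of purified recombinant mouse SALL4 zinc finger cluster 4 (residues 870–940) was incubated for 10 min at room temperature with library DNA (1.5 µg first cycle, 200 ng later cycles) in 100 µl of 10 mM Tris–HCl pH 7.5, 50 mM NaCl, poly(dI-dC) and DTT. Ni2+ bead-captured complexes went through washing, PCR amplification and reselection for up to 6 cycles, in triplicate, before MiSeq sequencing and scanning for 6-mers.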

[2] = target: T2, SALL4 ZFC4 R900W (HT-SELEX) (Mus musculus, UniProt Q8BX22 870-940, R900W)
T2 sequence: T1 sequence with R31W
In short: as §1

[3] = target: T3, SALL4 ZFC4 G921D (HT-SELEX) (Mus musculus, UniProt Q8BX22 870-940, G921D)
T3 sequence: T1 sequence with G52D
In short: as §1

AATACT
binding signal [1]: 2.02 ± 0.117 fold-change vs cycle 0
binding signal [2]: 1.99 ± 0.126 fold-change vs cycle 0
binding signal [3]: 1.82 ± 0.161 fold-change vs cycle 0

CAGACA
binding signal [1]: 0.66 ± 0.0364 fold-change vs cycle 0
binding signal [2]: 0.798 ± 0.012 fold-change vs cycle 0
binding signal [3]: 0.862 ± 0.0574 fold-change vs cycle 0

AAGACA
binding signal [1]: 1.28 ± 0.0466 fold-change vs cycle 0
binding signal [2]: 1.42 ± 0.0793 fold-change vs cycle 0
binding signal [3]: 1.35 ± 0.0674 fold-change vs cycle 0

CGATAC
binding signal [1]: 0.695 ± 0.052 fold-change vs cycle 0
binding signal [2]: 0.793 ± 0.033 fold-change vs cycle 0
binding signal [3]: 0.902 ± 0.0425 fold-change vs cycle 0

ACCTGC
binding signal [1]: 0.368 ± 0.0272 fold-change vs cycle 0
binding signal [2]: 0.391 ± 0.01 fold-change vs cycle 0
binding signal [3]: 0.516 ± 0.075 fold-change vs cycle 0

ATACCC
binding signal [1]: 0.85 ± 0.0409 fold-change vs cycle 0
binding signal [2]: 0.935 ± 0.04 fold-change vs cycle 0
binding signal [3]: 0.962 ± 0.0418 fold-change vs cycle 0

ACTTTC
binding signal [1]: 1.28 ± 0.0405 fold-change vs cycle 0
binding signal [2]: 1.42 ± 0.0806 fold-change vs cycle 0
binding signal [3]: 1.37 ± 0.0709 fold-change vs cycle 0

AAACGG
binding signal [1]: 0.53 ± 0.0454 fold-change vs cycle 0
binding signal [2]: 0.652 ± 0.023 fold-change vs cycle 0
binding signal [3]: 0.713 ± 0.0232 fold-change vs cycle 0

ACCGGT
binding signal [1]: 0.368 ± 0.0353 fold-change vs cycle 0
binding signal [2]: 0.438 ± 0.0164 fold-change vs cycle 0
binding signal [3]: 0.518 ± 0.0665 fold-change vs cycle 0

TTAGAA
binding signal [1]: 1.97 ± 0.0545 fold-change vs cycle 0
binding signal [2]: 2.01 ± 0.0848 fold-change vs cycle 0
binding signal [3]: 1.75 ± 0.166 fold-change vs cycle 0

CTAAAC
binding signal [1]: 1.16 ± 0.0729 fold-change vs cycle 0
binding signal [2]: 1.33 ± 0.0737 fold-change vs cycle 0
binding signal [3]: 1.27 ± 0.0849 fold-change vs cycle 0

TAATTA
binding signal [1]: 4.1 ± 0.33 fold-change vs cycle 0
binding signal [2]: 2.77 ± 0.208 fold-change vs cycle 0
binding signal [3]: 2.33 ± 0.317 fold-change vs cycle 0

ACTGCA
binding signal [1]: 0.647 ± 0.0528 fold-change vs cycle 0
binding signal [2]: 0.7299 ± 0.00625 fold-change vs cycle 0
binding signal [3]: 0.797 ± 0.0181 fold-change vs cycle 0

ACGGAC
binding signal [1]: 0.337 ± 0.0313 fold-change vs cycle 0
binding signal [2]: 0.425 ± 0.0312 fold-change vs cycle 0
binding signal [3]: 0.526 ± 0.0575 fold-change vs cycle 0

GAGGTA
binding signal [1]: 0.857 ± 0.032 fold-change vs cycle 0
binding signal [2]: 0.988 ± 0.0197 fold-change vs cycle 0
binding signal [3]: 0.996 ± 0.0208 fold-change vs cycle 0

CATCAC
binding signal [1]: 0.892 ± 0.0417 fold-change vs cycle 0
binding signal [2]: 0.975 ± 0.0159 fold-change vs cycle 0
binding signal [3]: 1.032 ± 0.00917 fold-change vs cycle 0

CAAGTG
binding signal [1]: 0.7915 ± 0.00346 fold-change vs cycle 0
binding signal [2]: 0.902 ± 0.026 fold-change vs cycle 0
binding signal [3]: 0.944 ± 0.0555 fold-change vs cycle 0

ATGATC
binding signal [1]: 1.37 ± 0.0972 fold-change vs cycle 0
binding signal [2]: 1.46 ± 0.0896 fold-change vs cycle 0
binding signal [3]: 1.48 ± 0.0835 fold-change vs cycle 0

CTGTAC
binding signal [1]: 0.751 ± 0.0338 fold-change vs cycle 0
binding signal [2]: 0.874 ± 0.0496 fold-change vs cycle 0
binding signal [3]: 0.911 ± 0.0674 fold-change vs cycle 0

CAAGAC
binding signal [1]: 0.74 ± 0.0108 fold-change vs cycle 0
binding signal [2]: 0.856 ± 0.0182 fold-change vs cycle 0
binding signal [3]: 0.905 ± 0.036 fold-change vs cycle 0

ACCAAG
binding signal [1]: 0.816 ± 0.0198 fold-change vs cycle 0
binding signal [2]: 0.935 ± 0.0459 fold-change vs cycle 0
binding signal [3]: 0.983 ± 0.0112 fold-change vs cycle 0

AGCACA
binding signal [1]: 0.64 ± 0.039 fold-change vs cycle 0
binding signal [2]: 0.77 ± 0.0406 fold-change vs cycle 0
binding signal [3]: 0.894 ± 0.0466 fold-change vs cycle 0
